Compound activity: PubChem BioAssay, several laboratories
CYP2C19 inhib: blockers of cytochrome P450 2C19 activity – biochemical, luminescence, ADME assay, primary screen; P33261; CYP2C19 Supersomes, luciferin-H EGE luminescence, 30 min; inhibition, % at 5 µM; actives 21% (n = 96,000); AID 778, 2007;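 active = CYP2C19 inhibition above a set limit at 5 µM in the primary screen, cut at about 50% in these data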;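 also: plate controls were negative control wells for no effect and 2.5 mM tranylcypromine positive control for full effect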
Target sequence (P33261 whole entry, looked up): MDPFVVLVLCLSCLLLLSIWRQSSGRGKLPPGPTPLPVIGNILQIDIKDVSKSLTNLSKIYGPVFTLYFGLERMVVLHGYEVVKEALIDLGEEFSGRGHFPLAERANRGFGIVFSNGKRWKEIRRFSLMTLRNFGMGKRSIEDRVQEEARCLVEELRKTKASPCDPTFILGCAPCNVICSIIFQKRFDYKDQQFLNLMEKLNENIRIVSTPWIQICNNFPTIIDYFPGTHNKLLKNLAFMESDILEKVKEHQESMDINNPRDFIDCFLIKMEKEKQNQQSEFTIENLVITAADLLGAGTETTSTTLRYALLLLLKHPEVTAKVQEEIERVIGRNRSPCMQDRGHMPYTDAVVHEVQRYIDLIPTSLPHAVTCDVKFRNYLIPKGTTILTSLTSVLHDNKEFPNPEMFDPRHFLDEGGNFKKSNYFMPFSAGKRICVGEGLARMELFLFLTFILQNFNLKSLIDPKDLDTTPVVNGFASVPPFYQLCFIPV
Cav32 inh: Cav3.2 calcium influx blockers – cell-based, Fluo-4 calcium fluorescence, FDSS, MLSMR library, primary screen; actives 4% (n = 100,000); Cav3.2-expressing cells; active compounds read low; Voltage-dependent T-type calcium channel subunit alpha-1H (Homo sapiens), O95180; AID 449739, 2010; B-score at 10 µM;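 active = single-dose well whose peak fluorescence ratio is a statistical outlier from its plate by either plate-standardised score or position-corrected B-score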
CYP2C9 activ: human CYP2C9 activators, primary screen, biochemical, luminescence; AID 1024, 2008; recombinant CYP2C9, luciferin-H conversion; active compounds read high; factor 1 = untreated enzyme, 0 = blocked; Cytochrome P450 2C9 (Homo sapiens), P11712; actives 1.4% (n = 96,000); activation factor at 5 µM;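 active = activation factor of 2 or more for CYP2C9 at a 5 µM dose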;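 also: 0 = sulfaphenazole-blocked wells and 1 = vehicle-only wells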
CYP2C19 activ: human CYP2C19 activators, primary screen, biochemical, luminescence. activation factor at 5 µM. Cytochrome P450 2C19 (Homo sapiens), P33261. AID 1025, 2008. recombinant CYP2C19, luciferin-H EGE luminescence; active compounds read high; 0 = fully inhibited enzyme, 1 = untreated enzyme. 96,000 tested, under 10 active;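 active = activation factor of at least 2 at 5 µM in the primary screen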;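 also: 0 = wells with 2.5 mM tranylcypromine and 1 = vehicle-only wells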
CYP2C9 inh: blockers of cytochrome P450 2C9 activity – biochemical, luminescence, ADME assay, primary screen; P11712; CYP2C9 Supersomes, luciferin-H conversion; inhibition, % at 5 µM; actives 20% (n = 96,000);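 active = blocking of liver enzyme CYP2C9 beyond about 50% at 5 µM, limit read from the data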
Starred values were filed as active, the others as inactive; · = not tested or not shown. An excerpt weighted towards active compounds, which were near 27% of everything screened.

SMILES	CYP2C19 inhib	Cav32 inh	CYP2C9 activ	CYP2C19 activ	CYP2C9 inh
Cc1ccc(NC(=O)C2(NC(=O)c3cccc(N4C(=O)CSC4c4ccccc4)c3)CCCCC2)cc1 (stereo not given)	4	-6.9*	0.2	1	84*
C=CCNc1oc(COc2ccc(C)cc2)nc1C#N	65*	-0.94	0.7	0.3	27
COc1ccc2c(c1)c(CCNNC(=O)C(C)(C)C)c(C)n2C(=O)c1ccc(Cl)cc1	·	-1.7	·	·	·
COc1ccc(-n2c(Cc3cccn3C)nnc2SCC(=O)Nc2cccc(F)c2)cc1	51*	-4.5*	0.5	0.5	50*
O=C(C1CCC1)N1CCc2cc(S(=O)(=O)N3CCN(c4ccccn4)CC3)ccc21	0	-2	0.6	1	40
O=C(C1CC1)N1CCc2cc(Br)cc(S(=O)(=O)NCC3COc4ccccc4O3)c21 (stereo not given)	91*	-4.1*	0.4	0.1	59*
O=C(Nc1nccs1)C1CCCN1S(=O)(=O)c1ccc(Cl)cc1 (stereo not given)	48	0.21	0.3	0.5	69*
CN(C)c1ccc(C2C3C(=O)NC(=O)C3ON2c2ccc(Cl)cc2)cc1 (stereo not given)	51*	0.27	0.6	0.5	37
O=C(CN1CCN(C(=O)c2ccco2)CC1)Nc1cc(Cl)ccc1Cl	20	-1	0.7	0.8	30
CCCC12CN3CC(C)(CN(C1)C3c1ccc(OC)cc1)C2=O (stereo not given)	18	-0.42	0.9	0.8	14
Nc1ccc(S(=O)(=O)c2ccc(Cl)cc2)cc1	86*	0.1	3.7*	0.1	-274
Cn1c(=O)c2c(nc(N3CCCCCC3)n2Cc2cccc3ccccc23)n(C)c1=O	76*	·	0.1	0.2	90*
CCOC(=O)c1ccc(NC2=CC(=O)C(=O)c3ccccc32)cc1	26	-0.09	0.8	0.7	21
O=C(Nc1ccc(N2CCN(C(=O)c3ccccc3)CC2)c(Cl)c1)c1ccco1	41	-0.0088	0.4	0.6	62*
CCC(C)n1c(SCC(=O)NC(=O)Nc2ccc3c(c2)OCCO3)nc2ccccc2c1=O (stereo not given)	12	-0.63	0.1	0.9	90*
CC1CCN(C(=O)CSc2nnc(CNC(=O)c3ccco3)o2)CC1	-7	0.61	1.1	1.1	-10
Cc1csc(=O)n1CCC(=O)O	-20	-0.047	1.3	1.2	-33
O=C(Nc1cccc(Cl)c1)c1ccc2c(=O)n3c(nc2c1)CCCCC3	26	-5.7*	0.4	0.7	63*
O=C(c1ccc2ccccc2c1)N1CCN(c2ccc(O)cc2)CC1	62*	-1.8	0.8	0.4	18
C=CCn1c(NCc2ccccc2)nc2ccccc21	35	0.019	1	0.6	-1
Cc1cccc(NC(=O)C(NS(=O)(=O)c2ccc3c(c2)CCC(=O)N3)c2ccccc2)n1 (stereo not given)	8	-0.76	0.6	0.9	39
O=C(CC(=O)NN=C1CCCC1)NCCc1ccccc1	18	0.77	0.9	0.8	10
CC(=O)Nc1cc(-c2nn(C)c(=O)c3ccccc23)ccc1N1CCOCC1	28	·	0.5	0.7	50
C=CCOn1c(=O)c(-c2ccc(OC)c(OC)c2)[n+]([O-])c2ccccc21	-6	0.95	1	1.1	1
Cc1cccc(NC(=O)CCN2C(=O)C3C4C=CC(C4)C3C2=O)c1 (stereo not given)	85*	-1.4	0.7	0.1	26
SMILES	CYP2C19 inhib	Cav32 inh	CYP2C9 activ	CYP2C19 activ	CYP2C9 inh
COCCn1c(=S)[nH]c2ccc(N(C)C)cc2c1=O	52*	-0.21	0.7	0.5	32
c1ccc([C@H]2CC3C[C@@H](c4ccccc4)N2O3)cc1	45	-0.39	1.1	0.5	-11
COc1ccc(-c2nc(C#N)c(NCc3ccccc3Cl)o2)cc1OC	12	-0.13	0.5	0.9	47
CCCCCn1c(CN2CCN(c3cc(Cl)ccc3C)CC2)nc2c1c(=O)[nH]c(=O)n2C	15	-4.4*	0.8	0.9	24
COC(=O)c1cccc(NC(=O)C(C)N2C(=O)c3ccccc3C2=O)c1 (stereo not given)	48	-3.1	0	0.5	98*
CCOc1ccc(N2C(=O)CC(n3nc(C)cc3C)C2=O)cc1 (stereo not given)	·	-0.1	·	·	·
CCN(CC)C(C)C(=O)NCC1(c2ccccc2)CCOCC1 (stereo not given)	·	0.54	·	·	·
CCOc1nc(SCCOc2ccc(C)cc2)nc(N(C)C)n1	·	-6.4*	·	·	·
O=C(COc1ccccc1)N1CCN(c2ncnc3c2cnn3-c2ccccc2)CC1	80*	0.47	0.3	0.2	71*
CC(C)(C)OC(=O)NCCc1nnc(SCC(=O)Nc2cccc(Cl)c2)o1	35	-1.2	0.7	0.7	28
O=C(c1ccc2c(c1)OCO2)N(c1ccc(Cl)cc1)C1C=CS(=O)(=O)C1 (stereo not given)	70*	-1.8	0.8	0.3	25
COc1ccc(C(C(=O)NCc2ccccc2)N(Cc2ccc3c(c2)OCO3)C(=O)c2cnccn2)cc1 (stereo not given)	94*	-0.19	0.1	0.1	94*
O=C(CCN1C(=O)c2ccccc2C1=O)Nc1ccc(F)cc1	38	0.91	1	0.6	0
CCc1cccc(NC(=O)Cc2cn(C)c3ccccc23)c1	38	-7.7*	2.8*	0.6	-180
Cc1ccc2c(c1)N(CCC(=O)NCc1ccco1)C(=O)CO2	38	0.61	1.1	0.6	-13
CCCOC(=O)C1=C(C)OC23OC(N)=C(C#N)C12C(=O)c1ccccc13 (stereo not given)	·	-0.84	·	·	·
O=C(c1ccc(F)cc1)C1CCN(CCn2c(=S)[nH]c3ccccc3c2=O)CC1	·	-4.8*	·	·	·
CC(=O)Nc1ccc(S(=O)(=O)NNC(=O)c2ccc(C)cc2)cc1	53*	-0.67	0.6	0.5	41
COc1cc(C2/C(=C(/O)c3ccc(OCC(C)C)cc3)C(=O)C(=O)N2CCN(C)C)ccc1O (stereo not given)	68*	0.88	0.9	0.3	8
CCOC(=O)C[C@H]1c2cc(F)ccc2S(=O)(=O)N1C1CCCC1	·	-1.1	·	·	·
COc1ccc(S(=O)(=O)N2CCCC2C(=O)Nc2ccc(O)cc2)cc1 (stereo not given)	4	0.36	1.6	1	-56
CCOC(=O)C1CCN(C(=O)N(C)C)CC1	3	0.057	0.9	1	13
[O-][n+]1c2c(c3c4non(O)c4ccc31)CCCC2	22	-6.8*	0.6	0.8	38
CC(NC(=O)c1cccc(Cn2cc([N+](=O)[O-])cn2)c1)c1ccc(C(C)(C)C)cc1 (stereo not given)	61*	-4.3*	0.2	0.4	81*
CN1C(=O)/C(=C2\SC(N3CCCCCC3)=NC2=O)c2ccccc21	45	0.47	2.7*	0.6	-170
